# According to the supplement of paper PMC9135407:
# Several values for one entry are separate records, joined by “and”; a condition that tells them apart may be missing. Equal values may be shown once. Where a name gives a salt, the structure may show the parent alone. Screen size: about 5,800 compounds; about 620 (11%) showed activity. The sample as a whole holds a higher share of actives than the screen did. Unmarked numbers belong to inactive results.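 Rule for the calls: active = score above a cut-off or among the top three wells of a plate; in these data no inactive exceeds 0.85.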
# System: primary human hepatic stellate cells (donor 1)
# Assay: scaled lipid accumulation score (0 = DMSO-like, 1 = nortriptyline-like); higher = stronger HSC inactivation (lipid re-accumulation), active = hit call of the paper
# Conditions: 48 h
# Procedure: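 Primary lipid accumulation screen in primary human hepatic stellate cell myofibroblasts (donor 1, passage 8) in 384-well plates. 100 nL of library compound was pin-transferred into 30 µL medium in duplicate, and cells were treated for 48 h. The 'Scaled' score combines distance from plate baseline, toxicity and reproducibility penalties, and is normalised to nortriptyline (positive) and DMSO (negative) controls on each plate. A hit is defined as scaled >0.85 or among the top 3 wells per plate.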
# [1] = library stock concentration: 10 mM
# [2] = library stock concentration: 1 mM
# [3] = library stock concentration: 3.33 mM
# [4] = library stock concentration: 80 uM
# [5] = library stock concentration: 400 uM
# [6] = library stock concentration: 2 mM
# [7] = library stock concentration: 8.6 mM
smiles,measurement,setting,value
CCCN(CCC)C1CCc2cccc(O)c2C1 (stereo not drawn),scaled lipid accumulation score,[1],≤ -0.07
CCCN(CCC)C1CCc2cccc(O)c2C1 (stereo not drawn) [8-Hydroxy-DPAT hydrobromide],scaled lipid accumulation score,[1],0.055
O=C(O)CCC(CP(=O)(O)O)C(=O)O (stereo not drawn) [PMPA (NAALADase inhibitor)],scaled lipid accumulation score,[1],≤ -0.006
CCCCC/C=C\C/C=C\C/C=C\C/C=C\CCCC(=O)NCCCC(=O)O [N-Arachidonoyl-.gamma.-Aminobutyric Acid],scaled lipid accumulation score,[2],0.032
CCN1C[C@]2(COC)CC[C@H](OC)[C@]34C5C[C@@H]6[C@@H](OC)C[C@@]7(OCO[C@@]7(C13)[C@@H](O)C24)C5[C@H]6OC (stereo partly drawn) [Delcorine],scaled lipid accumulation score,,≤ 0
CN(C)C(=S)SSC(=S)N(C)C [Thiram] [listing 1 of 2 here],scaled lipid accumulation score,library stock concentration: 8.3 mM,0.965 (active)
CN(C)C(=S)SSC(=S)N(C)C [Thiram] [listing 2 of 2 here],scaled lipid accumulation score,[1],0.163
"Ic1ccccc1CNC1C2CCN(CC2)C1C(c1ccccc1)c1ccccc1 [L-703,606 oxalate salt hydrate]",scaled lipid accumulation score,[1],0.063
CN1CCC(c2ccc(F)cc2)C(COc2ccc3c(c2)OCO3)C1 (stereo not drawn),scaled lipid accumulation score,library stock concentration: 9.7 mM,0.664
CCCCCC(/C=C/C=O)OO (stereo not drawn) [4-hydroperoxy 2-Nonenal],scaled lipid accumulation score,[2],0.019
O=C1NC(=O)c2c1c1c3ccccc3n3c1c1c2c2ccccc2n1C1CCC3O1,scaled lipid accumulation score,[1],1.3 (active)
"COC(=O)[C@]1(O)C[C@@H]2O[C@@]1(C)n1c3ccccc3c3c4c(c5c6ccccc6n2c5c31)C(=O)NC4 [K-252a, Nocardiopsis sp.]",scaled lipid accumulation score,[3],0.362
O=C1NC(=O)c2c1c1c3ccccc3n3c1c1c2c2ccccc2n1[C@H]1CC[C@@H]3O1,scaled lipid accumulation score,[3],0.338
Cc1sc2c(c1C)C(c1ccc(Cl)cc1)=N[C@H](CC(=O)OC(C)(C)C)c1nnc(C)n1-2,scaled lipid accumulation score,[4],≤ 0
same,scaled lipid accumulation score,[5],≤ 0
same,scaled lipid accumulation score,[6],≤ 0
same,scaled lipid accumulation score,[1],≤ 0
CC[C@@]1(O)C[C@H](O[C@H]2C[C@H](N(C)C)[C@H](O)[C@H](C)O2)c2c(cc3c(c2O)C(=O)c2c(O)ccc(O)c2C3=O)[C@H]1C(=O)OC [Pyrromycin],scaled lipid accumulation score,[1],≤ 0
C[C@@H]1O[C@@H](O[C@H]2C[C@@H](O)[C@]3(CO)[C@H]4[C@H](O)C[C@]5(C)[C@@H](C6=CC(=O)OC6)CC[C@]5(O)[C@@H]4CC[C@]3(O)C2)[C@H](O)[C@H](O)[C@H]1O [Ouabain] [listing 1 of 2 here],scaled lipid accumulation score,[7],0.734
C[C@@H]1CC[C@@]2(OC1)O[C@H]1C[C@H]3[C@@H]4CC=C5C[C@@H](O[C@@H]6O[C@H](CO)[C@@H](O[C@@H]7O[C@@H](C)[C@H](O)[C@@H](O)[C@H]7O)[C@H](O)[C@H]6O[C@@H]6O[C@@H](C)[C@H](O)[C@@H](O)[C@H]6O)CC[C@]5(C)[C@H]4CC[C@]3(C)[C@H]1[C@@H]2C [Dioscin],scaled lipid accumulation score,[3],0.577
same,scaled lipid accumulation score,[1],0.255
C[C@@H]1O[C@@H](O[C@@H]2C[C@@H](O)[C@]3(CO)[C@H]4[C@H](O)C[C@]5(C)[C@@H](C6=CC(=O)OC6)CC[C@]5(O)[C@@H]4CC[C@]3(O)C2)[C@H](O)[C@H](O)[C@H]1O [Ouabain],scaled lipid accumulation score,[1],1 (active)
C[C@@H]1O[C@@H](O[C@H]2C[C@@H](O)[C@]3(CO)[C@H]4[C@H](O)C[C@]5(C)[C@@H](C6=CC(=O)OC6)CC[C@]5(O)[C@@H]4CC[C@]3(O)C2)[C@H](O)[C@H](O)[C@H]1O [Ouabain] [listing 2 of 2 here],scaled lipid accumulation score,[1],1.13 (active)
C[C@@H]1O[C@@H](O[C@@H]2C=C3CC[C@@H]4[C@H](CC[C@]5(C)[C@@H](c6ccc(=O)oc6)CC[C@]45O)[C@@]3(C)CC2)[C@H](O)[C@H](O)[C@H]1O [Proscillaridin A],scaled lipid accumulation score,,0.768
C[C@@H]1O[C@@H](O[C@H]2C[C@@H](O)[C@]3(CO)C4C(CC[C@]3(O)C2)[C@@]2(O)CC[C@H](C3=CC(=O)OC3)[C@@]2(C)C[C@H]4O)[C@H](O)[C@H](O)[C@H]1O (stereo partly drawn) [Ouabain],scaled lipid accumulation score,[1],0.993 (active)
C[C@@H]1O[C@@H](O[C@H]2C[C@@H](O)[C@]3(CO)[C@@H]4C(CC[C@]3(O)C2)[C@@]2(O)CC[C@H](C3COC(=O)C3)[C@@]2(C)C[C@H]4O)[C@H](O)[C@H](O)[C@H]1O (stereo partly drawn) [Dihydroouabain],scaled lipid accumulation score,[1],0.964 (active)
Cc1c2ccncc2c(C)c2c1[nH]c1ccccc12 [Ellipticine],scaled lipid accumulation score,,0.623
same,scaled lipid accumulation score,[1],≤ -0.07
CCC(N)C(O)c1ccc(O)c(O)c1 (stereo not drawn) [Ethylnorepinephrine hydrochloride],scaled lipid accumulation score,[7],≤ 0
same,scaled lipid accumulation score,[1],≤ -0.027
NCC(O)c1cc(O)c(O)cc1F (stereo not drawn) [6-Fluoronorepinephrine hydrochloride],scaled lipid accumulation score,[1],≤ 0
CCCCC/C=C\C/C=C\C/C=C\C/C=C\CCCC(=O)Nc1ccc(O)cc1C,scaled lipid accumulation score,[2],0.064
CCCCCCCC/C=C\CCCCCCCC(=O)N[C@H](C)CO,scaled lipid accumulation score,[2],0.021
COc1cc(C(O)CN)ccc1O (stereo not drawn),scaled lipid accumulation score,[1],≤ -0.055
C=C(C)[C@@H]1CCC(C)=C[C@H]1c1c(O)cc(O)cc1CCCCC,scaled lipid accumulation score,[2],≤ 0
CCCCC/C=C\C/C=C\C/C=C\C/C=C\CCCC(=O)N[C@@H](C)C(=O)O [N-Arachidonoyl-L-Alanine],scaled lipid accumulation score,[2],0.035
CCn1cnc2c(Nc3cccc(Cl)c3)nc(N[C@@H]3CCCC[C@@H]3N)nc21,scaled lipid accumulation score,[4],≤ -0.016
same,scaled lipid accumulation score,[5],≤ -0.016
same,scaled lipid accumulation score,[6],0.503
same,scaled lipid accumulation score,[1],0.364 and 0.356
CN1CCC[C@@H]1Cc1c[nH]c2ccc(Nc3ncccc3[N+](=O)[O-])cc12,scaled lipid accumulation score,[1],≤ 0
CC[C@]1(O)CC[C@H]2[C@@H]3CCC4=CCCC[C@@H]4[C@H]3CC[C@@]21C [Ethylestrenol],scaled lipid accumulation score,[1],≤ 0
CCN1C[C@]2(C)CC[C@H](O)[C@]34C1[C@@H](C[C@H]23)[C@@]1(O)C[C@H](OC)[C@H]2C[C@@H]4[C@@H]1[C@H]2O [Karakoline],scaled lipid accumulation score,,≤ 0
C=C(C)[C@H]1CN[C@H](C(=O)O)[C@H]1CC(=O)O [(-)-(.alpha.)-Kainic Acid (hydrate)],scaled lipid accumulation score,[2],≤ 0
C=C(C)[C@H]1CN[C@H](C(=O)O)[C@H]1CC(=O)O [Kainic acid],scaled lipid accumulation score,[1],≤ -0.055 and 0.031 and ≤ -0.009
CC[C@H]1CN2CCc3cc(OC)c(OC)cc3[C@@H]2C[C@@H]1C[C@H]1NCCc2cc(OC)c(OC)cc21.Cl.Cl [Emetine dihydrochloride],scaled lipid accumulation score,,0.98 (active)
CC[C@H]1CN2CCc3cc(OC)c(OC)cc3C2C[C@@H]1CC1NCCc2cc(OC)c(OC)cc21.Cl.Cl (stereo partly drawn) [Emetine],scaled lipid accumulation score,library stock concentration: 3.6 mM,1.37 (active)
COc1cc2c(cc1OC)C(C)NCC2 (stereo not drawn),scaled lipid accumulation score,,0.537
COc1cc2c(cc1OC)C1CC(=O)C(CC(C)C)CN1CC2 (stereo not drawn) [Tetrabenazine],scaled lipid accumulation score,[1],≤ 0 and ≤ -0.001
CC[C@H]1CN2CCc3cc(OC)c(OC)cc3[C@@H]2C[C@@H]1C[C@H]1NCCc2cc(OC)c(OC)cc21 [Emetine dihydrochloride hydrate],scaled lipid accumulation score,[1],0.835
CC[C@H]1CN2CCc3cc(OC)c(OC)cc3[C@@H]2C[C@@H]1C[C@H]1NCCc2cc(OC)c(OC)cc21 [Emetine],scaled lipid accumulation score,[1],0.627
CC(=O)[C@H]1CC[C@H]2[C@@H]3CC[C@H]4C[C@](C)(O)CC[C@]4(C)[C@H]3CC[C@]12C [Ganaxolone],scaled lipid accumulation score,[1],0.134 and ≤ -0.001
CCCCCCC(=O)O[C@H]1CC[C@H]2[C@@H]3C[C@@H](O)C4=CC(=O)CC[C@]4(C)[C@H]3CC[C@]12C [6.beta.-Testosterone Enanthate],scaled lipid accumulation score,[2],0.05
c1ccc(/N=N/c2ccccc2)cc1 [Azobenzene],scaled lipid accumulation score,[1],≤ 0
CC1=C2[C@H]3OC(=O)[C@@H](C)[C@@H]3CC[C@@]2(C)C=CC1=O [alpha-Santonin],scaled lipid accumulation score,,≤ 0
C[C@H]1CC[C@]2(NC1)O[C@H]1C[C@H]3[C@@H]4CC[C@H]5C[C@@H](O)CC[C@]5(C)[C@H]4CC[C@]3(C)[C@H]1[C@@H]2C [Tomatidine],scaled lipid accumulation score,,0.117
C[C@]12CC[C@H]3[C@@H](CC[C@]4(O)C[C@@H](O)CC[C@]34C=O)[C@@]1(O)CC[C@@H]2C1=CC(=O)OC1 [Strophanthidin],scaled lipid accumulation score,,0.887 (active)
C[C@H]1O[C@@H](O[C@H]2CC[C@]3(C=O)[C@H]4CC[C@]5(C)[C@@H](C6=CC(=O)OC6)CC[C@]5(O)[C@@H]4CC[C@]3(O)C2)C[C@H](O)[C@@H]1O [Helveticoside],scaled lipid accumulation score,,0.504
C[C@]12CCC3C(CC[C@]4(O)C[C@@H](O)CC[C@]34C=O)[C@@]1(O)CCC2C1=CC(=O)OC1 (stereo partly drawn) [Strophanthidin],scaled lipid accumulation score,[1],1.12 (active)
CCN1C[C@]2(COC(=O)c3ccccc3N3C(=O)C[C@H](C)C3=O)CC[C@H](OC)[C@@]34[C@@H]5C[C@H]6[C@H](OC)[C@@H]5[C@](O)(C[C@@H]6OC)[C@](O)([C@@H](OC)[C@H]23)[C@@H]14 [Methyllycaconitine citrate],scaled lipid accumulation score,[1],≤ -0.006
CCC1(c2ccc(N)cc2)CCC(=O)NC1=O (racemic) [Dl-aminoglutethimide],scaled lipid accumulation score,[7],0.005
NC(CP(=O)(O)O)C(=O)O (stereo not drawn),scaled lipid accumulation score,[1],0.082
CCCCCCCCCCCCCCCCOCC(COP(=O)([O-])OCC[N+](C)(C)C)OC(C)=O (stereo not drawn) [Enantio-PAF C16],scaled lipid accumulation score,[2],0.064
